Among the data in paper PMC7862700, “An all-to-all approach to the identification of sequence-specific readers for epigenetic DNA modifications on cytosine” are binding signal values, retold here.

Holding throughout (assay): DAPPL (digital affinity profiling via proximity ligation, sequencing); 10 mM Tris-HCl pH 7.5, 50 mM NaCl, 1 mM DTT, 4% glycerol, room temperature, 30 min; GST-TFs on glutathione beads, 16-mer random dsDNA library, 0.1% formaldehyde crosslink after washing; high values mean tight binding
Holding throughout (conditions): protein: recombinant; tags: N-terminal GST; dsDNA, one strand shown

Experiment [1] has as its target T1, FLI1 (Homo sapiens, UniProt Q01543 1-452).
T1 sequence: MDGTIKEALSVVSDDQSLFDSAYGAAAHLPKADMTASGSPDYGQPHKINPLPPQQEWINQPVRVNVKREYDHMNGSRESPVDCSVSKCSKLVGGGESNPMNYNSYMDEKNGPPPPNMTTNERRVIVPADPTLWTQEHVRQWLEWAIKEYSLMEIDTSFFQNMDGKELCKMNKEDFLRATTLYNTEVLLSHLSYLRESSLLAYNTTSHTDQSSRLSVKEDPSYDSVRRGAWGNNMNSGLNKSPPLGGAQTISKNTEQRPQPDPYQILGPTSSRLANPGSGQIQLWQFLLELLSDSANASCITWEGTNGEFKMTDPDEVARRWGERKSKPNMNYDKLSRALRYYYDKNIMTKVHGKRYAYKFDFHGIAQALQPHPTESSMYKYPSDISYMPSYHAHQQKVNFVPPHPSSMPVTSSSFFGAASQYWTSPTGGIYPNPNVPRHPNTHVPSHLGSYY
Summed up:
(§1)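 Pools of DNA-barcoded human transcription factors, expressed in yeast as GST fusions on glutathione beads and combined with a tag-only sample, were incubated with 200 nmole of a 16-mer random double-stranded DNA library. Incubation took 30 min at room temperature in Tris/NaCl/DTT/glycerol buffer and was followed by washing, 0.1% formaldehyde crosslinking, proximity ligation (BsaI/T4 ligase, 1 h, 37 °C), PCR amplification and sequencing on an Illumina NextSeq500. Binding signal is the ratio of a hexamer's read frequency for a factor to its frequency for the tag-only sample.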

Experiment [2] concerns the target T2, ELK1 (Homo sapiens, UniProt P19419 1-428).
T2 sequence: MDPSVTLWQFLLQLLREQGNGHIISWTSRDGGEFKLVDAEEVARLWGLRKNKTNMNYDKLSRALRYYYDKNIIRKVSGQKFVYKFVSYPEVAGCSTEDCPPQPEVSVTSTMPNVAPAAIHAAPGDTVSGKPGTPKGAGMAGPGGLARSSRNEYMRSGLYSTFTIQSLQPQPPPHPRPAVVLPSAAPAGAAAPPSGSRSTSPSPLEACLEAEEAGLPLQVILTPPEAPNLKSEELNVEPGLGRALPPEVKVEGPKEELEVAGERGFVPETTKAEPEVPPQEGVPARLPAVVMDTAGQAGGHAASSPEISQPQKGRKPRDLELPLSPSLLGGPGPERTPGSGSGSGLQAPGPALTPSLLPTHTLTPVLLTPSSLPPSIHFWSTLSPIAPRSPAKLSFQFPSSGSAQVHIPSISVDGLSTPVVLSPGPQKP
In a few lines: as §1

Experiment [3] deals with T3, GABPA (Homo sapiens, UniProt Q06546 1-454).
T3 sequence: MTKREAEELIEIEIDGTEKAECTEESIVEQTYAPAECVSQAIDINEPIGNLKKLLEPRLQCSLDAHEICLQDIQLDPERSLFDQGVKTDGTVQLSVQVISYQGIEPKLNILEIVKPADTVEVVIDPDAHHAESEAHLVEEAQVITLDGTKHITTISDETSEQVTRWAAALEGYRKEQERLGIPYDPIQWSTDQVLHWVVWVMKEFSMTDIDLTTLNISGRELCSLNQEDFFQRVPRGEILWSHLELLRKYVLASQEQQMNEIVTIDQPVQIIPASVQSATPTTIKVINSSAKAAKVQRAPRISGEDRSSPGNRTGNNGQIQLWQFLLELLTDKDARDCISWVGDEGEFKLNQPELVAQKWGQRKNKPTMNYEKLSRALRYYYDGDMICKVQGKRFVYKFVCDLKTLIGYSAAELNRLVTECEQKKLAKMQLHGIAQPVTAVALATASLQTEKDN
In a few lines:
as §1

In experiment [4] the target is T4, ERG (Homo sapiens, UniProt P11308 1-479).
T4 sequence: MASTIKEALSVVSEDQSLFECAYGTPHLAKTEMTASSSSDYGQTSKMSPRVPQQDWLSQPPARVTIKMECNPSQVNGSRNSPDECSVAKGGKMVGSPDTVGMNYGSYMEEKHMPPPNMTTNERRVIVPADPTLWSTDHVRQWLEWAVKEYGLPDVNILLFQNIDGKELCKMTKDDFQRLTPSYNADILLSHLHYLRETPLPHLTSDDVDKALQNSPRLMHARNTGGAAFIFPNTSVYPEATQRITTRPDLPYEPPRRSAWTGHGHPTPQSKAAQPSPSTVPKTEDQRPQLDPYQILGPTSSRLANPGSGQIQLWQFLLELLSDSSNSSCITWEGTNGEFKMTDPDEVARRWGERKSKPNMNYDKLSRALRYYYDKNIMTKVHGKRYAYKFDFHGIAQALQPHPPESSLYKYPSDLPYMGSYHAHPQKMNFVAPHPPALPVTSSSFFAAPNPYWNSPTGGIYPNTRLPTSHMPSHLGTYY
Summed up: as §1

Experiment [5] concerns the target ELF1 (Homo sapiens, UniProt P32519 1-619). In a few lines:
as §1

Experiment [6] concerns the target T5, EHF (Homo sapiens, UniProt Q9NZC4 1-300).
T5 sequence: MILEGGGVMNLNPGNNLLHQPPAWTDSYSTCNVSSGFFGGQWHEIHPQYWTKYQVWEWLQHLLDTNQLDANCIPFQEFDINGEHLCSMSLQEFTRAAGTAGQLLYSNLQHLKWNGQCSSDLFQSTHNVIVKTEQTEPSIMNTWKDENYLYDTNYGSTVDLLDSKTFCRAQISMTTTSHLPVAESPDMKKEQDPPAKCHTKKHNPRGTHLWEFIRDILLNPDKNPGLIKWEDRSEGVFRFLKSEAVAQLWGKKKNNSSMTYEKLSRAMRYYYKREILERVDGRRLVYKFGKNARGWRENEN
In a few lines:
as §1

The target in experiment [7] is SPI1 (Homo sapiens, UniProt P17947 1-270). Summed up: as §1
The target in experiment [8] is SPIB (Homo sapiens, UniProt Q01892 1-262). In a few lines: as §1
Chain of SPIB (Q01892 whole entry): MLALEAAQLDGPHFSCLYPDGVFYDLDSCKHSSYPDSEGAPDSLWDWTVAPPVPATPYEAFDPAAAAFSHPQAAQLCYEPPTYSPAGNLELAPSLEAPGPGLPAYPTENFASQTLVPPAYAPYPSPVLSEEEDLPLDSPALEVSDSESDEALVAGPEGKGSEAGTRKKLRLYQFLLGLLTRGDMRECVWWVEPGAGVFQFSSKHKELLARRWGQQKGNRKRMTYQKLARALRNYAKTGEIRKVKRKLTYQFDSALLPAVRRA
For experiment [9], the target named is T6, ELK3 (Homo sapiens, UniProt P41970 1-407).
T6 sequence: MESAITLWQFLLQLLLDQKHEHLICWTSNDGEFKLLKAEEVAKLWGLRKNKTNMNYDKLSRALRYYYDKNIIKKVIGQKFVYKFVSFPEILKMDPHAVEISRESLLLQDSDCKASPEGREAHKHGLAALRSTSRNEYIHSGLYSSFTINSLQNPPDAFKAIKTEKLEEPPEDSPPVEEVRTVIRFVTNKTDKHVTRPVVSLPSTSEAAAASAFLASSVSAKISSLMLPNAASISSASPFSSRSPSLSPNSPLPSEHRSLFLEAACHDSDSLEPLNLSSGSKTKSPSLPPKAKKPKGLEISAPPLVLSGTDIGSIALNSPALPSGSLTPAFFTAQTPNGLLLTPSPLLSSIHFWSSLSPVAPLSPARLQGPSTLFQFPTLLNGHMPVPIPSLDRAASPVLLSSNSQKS
Summed up:
as §1

Chain of ELF1 (P32519 whole entry): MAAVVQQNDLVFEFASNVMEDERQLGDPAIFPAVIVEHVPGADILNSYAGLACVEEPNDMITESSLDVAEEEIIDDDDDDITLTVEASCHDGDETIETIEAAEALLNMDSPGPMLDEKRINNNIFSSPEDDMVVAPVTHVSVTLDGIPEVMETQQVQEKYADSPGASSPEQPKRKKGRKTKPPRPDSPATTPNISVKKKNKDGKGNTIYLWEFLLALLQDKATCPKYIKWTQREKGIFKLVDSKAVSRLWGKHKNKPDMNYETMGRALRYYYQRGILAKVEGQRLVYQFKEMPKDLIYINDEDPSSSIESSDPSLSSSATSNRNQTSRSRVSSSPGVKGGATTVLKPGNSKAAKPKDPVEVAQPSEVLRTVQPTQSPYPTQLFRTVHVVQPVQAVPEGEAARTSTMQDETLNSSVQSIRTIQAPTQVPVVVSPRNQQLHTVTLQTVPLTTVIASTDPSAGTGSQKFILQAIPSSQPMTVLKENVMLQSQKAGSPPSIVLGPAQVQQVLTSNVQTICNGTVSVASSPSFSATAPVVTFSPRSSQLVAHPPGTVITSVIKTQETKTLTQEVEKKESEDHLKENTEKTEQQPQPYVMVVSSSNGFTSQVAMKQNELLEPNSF

On to CACCTT, for which the binding signal in [1] was 1.36 fold enrichment (6-mer frequency, TF over GST control); in [2] it was 1.28 fold enrichment (6-mer frequency, TF over GST control); in experiment [3] it was 1.22 fold enrichment (6-mer frequency, TF over GST control); in experiment [4], 1.26 fold enrichment (6-mer frequency, TF over GST control); in experiment [5] it was 1.24 fold enrichment (6-mer frequency, TF over GST control); in experiment [6], 1.34 fold enrichment (6-mer frequency, TF over GST control). The binding signal in experiment [7] is 1.25 fold enrichment (6-mer frequency, TF over GST control); in [8], 1.18 fold enrichment (6-mer frequency, TF over GST control); in experiment [9] it was 1.26 fold enrichment (6-mer frequency, TF over GST control).

Take TTGATC: the binding signal in [1] is 1.21 fold enrichment (6-mer frequency, TF over GST control); in [2] it was 1.22 fold enrichment (6-mer frequency, TF over GST control); in experiment [3] it was 1.21 fold enrichment (6-mer frequency, TF over GST control); in experiment [4] it was 1.19 fold enrichment (6-mer frequency, TF over GST control); in experiment [5] it was 1.21 fold enrichment (6-mer frequency, TF over GST control); in experiment [6] it was 1.12 fold enrichment (6-mer frequency, TF over GST control). Further, the binding signal in experiment [7] was 1.23 fold enrichment (6-mer frequency, TF over GST control); in [8], 1.3 fold enrichment (6-mer frequency, TF over GST control); in [9] it was 1.26 fold enrichment (6-mer frequency, TF over GST control).

As for AAGGTA, the binding signal in [1] is 1.1 fold enrichment (6-mer frequency, TF over GST control); in experiment [2] it was 1.08 fold enrichment (6-mer frequency, TF over GST control); in experiment [3], 1.18 fold enrichment (6-mer frequency, TF over GST control); in [4], 1.05 fold enrichment (6-mer frequency, TF over GST control); in experiment [5], 1.13 fold enrichment (6-mer frequency, TF over GST control); in [6], 1.1 fold enrichment (6-mer frequency, TF over GST control). Also, the binding signal is 1.07 fold enrichment (6-mer frequency, TF over GST control) in experiment [7]; 1.05 fold enrichment (6-mer frequency, TF over GST control) in experiment [8]; 1.09 fold enrichment (6-mer frequency, TF over GST control) in experiment [9].

Take CCCTCC: the binding signal is 1.37 fold enrichment (6-mer frequency, TF over GST control) in [1]; 1.54 fold enrichment (6-mer frequency, TF over GST control) in experiment [2]; 1.5 fold enrichment (6-mer frequency, TF over GST control) in experiment [3]; 1.41 fold enrichment (6-mer frequency, TF over GST control) in experiment [4]; 1.49 fold enrichment (6-mer frequency, TF over GST control) in experiment [5]; 1.37 fold enrichment (6-mer frequency, TF over GST control) in experiment [6]. Moreover, the binding signal is 1.35 fold enrichment (6-mer frequency, TF over GST control) in experiment [7]; 1.39 fold enrichment (6-mer frequency, TF over GST control) in experiment [8]; 1.37 fold enrichment (6-mer frequency, TF over GST control) in experiment [9].

For the sequence GTCCCT, the binding signal is 1.15 fold enrichment (6-mer frequency, TF over GST control) in experiment [1]; 1.29 fold enrichment (6-mer frequency, TF over GST control) in experiment [2]; 1.2 fold enrichment (6-mer frequency, TF over GST control) in experiment [3]; 1.24 fold enrichment (6-mer frequency, TF over GST control) in experiment [4]; 1.28 fold enrichment (6-mer frequency, TF over GST control) in experiment [5]; 1.27 fold enrichment (6-mer frequency, TF over GST control) in [6]. The binding signal in [7] was 1.38 fold enrichment (6-mer frequency, TF over GST control); in experiment [8] it was 1.18 fold enrichment (6-mer frequency, TF over GST control); in experiment [9] it was 1.16 fold enrichment (6-mer frequency, TF over GST control).

As for CGATAT, the binding signal in experiment [1] is 1.14 fold enrichment (6-mer frequency, TF over GST control); in experiment [2], 1.03 fold enrichment (6-mer frequency, TF over GST control); in experiment [3] it was 1.08 fold enrichment (6-mer frequency, TF over GST control); in experiment [4], 1.03 fold enrichment (6-mer frequency, TF over GST control); in [5], 1.12 fold enrichment (6-mer frequency, TF over GST control); in experiment [6], 1.1 fold enrichment (6-mer frequency, TF over GST control). Further, the binding signal in [7] is 1.03 fold enrichment (6-mer frequency, TF over GST control); in [8] it was 1.02 fold enrichment (6-mer frequency, TF over GST control); in experiment [9], 1.06 fold enrichment (6-mer frequency, TF over GST control).

TGCACT: the binding signal in experiment [1] is 1.37 fold enrichment (6-mer frequency, TF over GST control); in experiment [2] it was 1.58 fold enrichment (6-mer frequency, TF over GST control); in experiment [3], 1.4 fold enrichment (6-mer frequency, TF over GST control); in experiment [4], 1.43 fold enrichment (6-mer frequency, TF over GST control); in [5], 1.42 fold enrichment (6-mer frequency, TF over GST control); in experiment [6] it was 1.3 fold enrichment (6-mer frequency, TF over GST control). Also, the binding signal in experiment [7] was 1.68 fold enrichment (6-mer frequency, TF over GST control); in experiment [8], 1.21 fold enrichment (6-mer frequency, TF over GST control); in experiment [9] it was 1.26 fold enrichment (6-mer frequency, TF over GST control).

CGTACC: the binding signal is 1.24 fold enrichment (6-mer frequency, TF over GST control) in experiment [1]; 1.15 fold enrichment (6-mer frequency, TF over GST control) in experiment [2]; 1.18 fold enrichment (6-mer frequency, TF over GST control) in experiment [3]; 1.12 fold enrichment (6-mer frequency, TF over GST control) in experiment [4]; 1.15 fold enrichment (6-mer frequency, TF over GST control) in experiment [5]; 1.15 fold enrichment (6-mer frequency, TF over GST control) in [6]. Moreover, the binding signal in experiment [7] is 1.14 fold enrichment (6-mer frequency, TF over GST control); in [8], 1.12 fold enrichment (6-mer frequency, TF over GST control); in [9], 1.21 fold enrichment (6-mer frequency, TF over GST control).
